{"source": "PubChem BioAssay (NCI)", "note": "Compounds without any hit were thinned out: in the full panel of roughly 83,000, 20% have a hit.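 Compound tested at a single concentration for 48 hours in 96-well plates; a percent growth value below 10 was scored as active.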 Active and inactive are the calls of the source."}
{"system": "NCI-H460 lung", "assay": "NCI-60 one-dose screen, 48 h (100 = growth as untreated, 0 = no growth, -100 = all killed)", "conditions": "10 µM unless noted"}
{"compound": "CC(C)(C)CC(C)(C)n1nnnc1C(Nc1nccs1)c1cc2cccc3ccc4cccc1c4c32", "note": "(configuration not stated)", "growth": "103% (inactive)"}
{"compound": "COc1ccc(/C(N)=N/C(N)=N/c2nc3ccccc3s2)cc1", "growth": "82.5% (inactive)"}
{"compound": "COc1ccc(-c2nn(-c3ccc(S(C)(=O)=O)cc3)cc2/C=N/O)cc1", "growth": "102% (inactive)"}
{"compound": "CCOc1cccc(-c2nc3sccn3c2-c2ccnc(S(C)(=O)=O)n2)c1", "growth": "76.8% (inactive)"}
{"compound": "O=C(c1ccc(Cl)cc1)C1[C@H](c2ccc(Cl)cc2)[C@@H](c2ccccc2)NC12C(=O)Nc1ccccc12", "note": "(some centres not stated)", "growth": "32.7% (inactive)"}
{"system": "HOP-92 NSCLC", "assay": "NCI-60 one-dose screen, 48 h (100 = growth as untreated, 0 = no growth, -100 = all killed)", "conditions": "10 µM"}
{"compound": "COc1cc2oc(-c3cccc(NC(=O)c4cc(N)ccc4Cl)c3)cc(=O)c2c(OC)c1OC", "growth": "51.9% (inactive)"}
{"compound": "Nc1nc(Nc2ccccc2SSc2ccccc2Nc2nc(N)nc(-c3ccc4ccccc4c3)n2)nc(-c2ccc3ccccc3c2)n1", "growth": "92.4% (inactive)"}
{"compound": "CC(=O)Nc1cccc(Nc2nc(N[C@H](C)c3ccccc3)c3ccccc3n2)c1", "growth": "22% (inactive)"}
{"compound": "COc1c(N2CC3CCCNC3C2)c(F)cc2c(=O)c(C(=O)N/N=C/c3ccccc3)cn(C3CC3)c12", "note": "(configuration not stated)", "growth": "75.3% (inactive)"}
{"compound": "COc1ccc(-c2nc3ccc(-c4nnc(SCC(=O)Nc5ccc(C(=O)/C=C/c6ccc(Cl)cc6)cc5)o4)cc3[nH]2)cc1", "growth": "95% (inactive)"}
{"compound": "CC(=O)Nc1cccc(Nc2nc(N[C@@H](C)c3ccccc3)c3ccccc3n2)c1", "growth": "13.1% (inactive)"}
{"compound": "COc1cc(-c2nn(C(C)(C)C)cc2-c2ccnc(NCCCNS(=O)(=O)c3cccc(F)c3)n2)ccc1Cl", "growth": "54.9% (inactive)"}
